According to PubChem BioAssay AID1671190 (National Center for Advancing Translational Sciences (NCATS), 2021):
In all, about 580,000 compounds went through this assay and about 6,100 (1.1%) were called active. About 15% were inconclusive and are not listed. This excerpt belongs to a sample that is enriched for actives. A number with no mark means an inactive call. Calls come from the whole dose curve; as a rule, active = well fitted inhibition curve with a large enough effect; inconclusive = small, poorly fitted or top-dose-only effect, or another doubt; inactive = no such curve, though single readings can be large or run the other way.

What follows are molecules tested against Polyunsaturated fatty acid lipoxygenase ALOX12 (Homo sapiens) (UniProt P18054) (assay: Primary qHTS assay for inhibitors of human arachidonate 12S-lipoxygenase (ALOX12): Round 2). Details: purified 12hLO, xylenol orange hydroperoxide absorbance; series mostly up to 108 µM; activity change, negative = inhibition: at the top concentration.
Chain of Polyunsaturated fatty acid lipoxygenase ALOX12 (Homo sapiens) (P18054 whole entry, looked up): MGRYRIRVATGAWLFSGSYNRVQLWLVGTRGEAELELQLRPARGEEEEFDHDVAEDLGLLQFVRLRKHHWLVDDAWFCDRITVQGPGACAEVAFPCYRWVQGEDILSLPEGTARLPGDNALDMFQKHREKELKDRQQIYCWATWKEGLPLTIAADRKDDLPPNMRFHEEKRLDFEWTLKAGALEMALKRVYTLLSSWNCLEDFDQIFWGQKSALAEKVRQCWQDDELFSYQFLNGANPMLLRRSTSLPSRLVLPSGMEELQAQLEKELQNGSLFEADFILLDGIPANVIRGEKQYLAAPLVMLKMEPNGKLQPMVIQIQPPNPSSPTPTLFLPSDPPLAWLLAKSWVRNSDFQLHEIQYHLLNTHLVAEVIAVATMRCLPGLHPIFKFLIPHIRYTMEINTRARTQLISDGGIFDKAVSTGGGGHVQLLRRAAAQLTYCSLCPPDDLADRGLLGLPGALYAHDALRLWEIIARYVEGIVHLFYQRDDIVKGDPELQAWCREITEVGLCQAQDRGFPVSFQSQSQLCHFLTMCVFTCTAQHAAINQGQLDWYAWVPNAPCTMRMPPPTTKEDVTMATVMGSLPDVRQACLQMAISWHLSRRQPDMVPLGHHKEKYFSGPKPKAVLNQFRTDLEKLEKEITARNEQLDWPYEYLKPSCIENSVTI
In short: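 Purified human 12hLO at 150 nM in 25 mM Hepes, 0.01% Triton X-100, pH 7.0, preincubated 15 min at room temperature with compound. Reaction started with 40 uM arachidonic acid, 30 min at room temperature. Hydroperoxide measured by Fe-xylenol orange, 573/405 nm absorbance ratio.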
% is set by controls: 0 for no effect and ±100 for the full control effect; potency is the fitted concentration of half-maximal effect.

| SMILES | Potency | activity change, negative = inhibition |
| --- | --- | --- |
| CCn1nnc(NC(=O)c2cc3ccccc3cc2OC)n1 | – | -19.5% |
| Cc1ccc(-c2c3c(nc4sc5c(c24)CCC5)-c2cc(F)ccc2S(=O)(=O)C3)cc1 | – | 5.98% |
| CSc1ccccc1NC(=O)Cc1ccc(Br)cc1 | – | -6.84% |
| CCc1c(C)sc(NC(=O)c2cccs2)c1C(N)=O | 20 µM (active) | – |
| O=C(CSc1nc(CN2CCOCC2)nc2ccccc12)N1CCN(Cc2ccccc2)CC1 | – | -5.8% |
| O=S1(=O)CC(N2CCSCC2)CN1Cc1cn(Cc2cccc(Cl)c2)nn1 (stereo not drawn) | – | -5.84% |
| COc1ccc(/C=C2/S/C(=N/N=C3\CC4CCC3(C)C4(C)C)NC2=O)cc1 (stereo not drawn) | – | 12.3% |
| Cc1nn(-c2ccccc2)c2[nH]c(C(F)(F)F)cc(=O)c12 | – | 0% [at 57.4 µM] |
| CCn1nc(C(=O)N(C)Cc2cnn(-c3ccccc3)c2)c2ccccc2c1=O | – | 44.5% |
| O=C(CN1CCN(Cc2ccc(Cl)cc2)C1=O)NCc1ccc(F)cc1 | – | -16.3% |
| COc1ccc(NC(=O)C(c2ccncc2)n2c(=O)c(-c3cc4ccccc4[nH]3)nc3ccccc32)cc1 (stereo not drawn) | – | -17% |
| CCOC(=O)C1=C(c2ccccc2)N=C2SCC(=O)N2C1c1ccc(O)c(OC)c1 (stereo not drawn) | – | 16% |
| COc1ccc(-c2cn(-c3ccc(C)cc3)c(=O)n2CC(=O)Nc2ccc(OC)c(OC)c2)cc1 | – | -3.1% |
| Cc1nc2cc(NC(=O)C3CC(=O)N(CC4CC4)C3)ccc2o1 (stereo not drawn) | – | 0.248% |
| Cc1nn(-c2ccc(F)cc2)c(Oc2ccccc2F)c1CCC(=O)NCC1CCCO1 (stereo not drawn) | – | 48.6% |
| CCC1(CC)Cc2ccccc2-c2nc(CCl)[nH]c(=O)c21 | 7.08 µM (active) | – |
| O=[N+]([O-])c1cc(Cl)cc(/C=N/NC(=S)Nc2cc(S(=O)(=O)N3CCOCC3)ccc2Cl)c1O | 25.1 µM (active) | – |
| O=C(CN1CCN(S(=O)(=O)c2cc(Cl)ccc2Cl)CC1)c1ccc(O)c(O)c1 | 1.41 µM (active) | – |
| COc1cccc(C2CC(=O)Nc3nc(N)sc32)c1OCc1ccccc1 (stereo not drawn) | 7.94 µM (active) | – |
| N#Cc1nc(-c2ccc(S(=O)(=O)N3CCOCC3)cc2)oc1NCCN1CCOCC1 | – | 1.66% |
| O=C(Cc1ccc(Cl)cc1)NCc1nnc2ccc(-c3ccc(F)cc3)nn12 | – | -6.29% |
| CC(C)(C)c1ccc(/C=C/C(=O)NC2CCS(=O)(=O)C2)cc1 (stereo not drawn) | – | -1.56% |
| C=CCNC(=O)O[C@@H]1CC[C@]2(C)C(CC[C@@H](O)[C@H]2CC(=O)N2CCC[C@H]2CO)[C@]1(C)CO (stereo partly drawn) | inactive | – |

| SMILES | Potency | activity change, negative = inhibition |
| --- | --- | --- |
| Cc1ccc(C2(C(=O)N3C[C@@H](CN4CCCCC4)[C@@H](CO)C3)CC2)cc1 | – | -8.28% |
| CCc1cccc(NC(=O)c2cccc(S(=O)(=O)N3CCOCC3)c2)c1 | – | 4.89% |
| CCOC(=O)C1Nc2ccc(C(F)(F)F)cc2C2C=CCC12 (stereo not drawn) | 17.8 µM (active) | – |
| CC(C)CC(N=C1NC(C)(C)Cc2ccccc21)C(=O)O (stereo not drawn) | – | 26.9% |
| O=C(O)/C=C/c1ccc(Cl)cc1Cl | – | 4.88% |
| CCCc1noc(-c2ccn3c(CNC(=O)c4ccc(N(C)C)cc4)nnc3c2)n1 | 44.7 µM (active) | – |
| CSc1ccccc1N=Cc1ccc(Cl)c(Cl)c1 | – | 3.85% |
| CCN1C(=O)[C@H]2[C@@H](c3ccc(-c4ccc(F)cc4)cc3)N[C@@](Cc3ccccc3)(C(=O)OC)[C@H]2C1=O | – | -4.83% |
| CC(C)Cn1nc(C(=O)OCC(=O)Nc2ccc(OC(F)(F)F)cc2)c2ccccc2c1=O | – | 3.44% |
| Cc1nn(-c2ccc(C(C)C)cc2)c(C)c1[C@@H]1C=C[C@@H](NC(=O)CC2(CC(=O)O)CCCC2)C1 | – | 9.29% |
| Cc1csc(NC(=O)CCc2ncc(-c3ccc(Cl)cc3Cl)o2)n1 | – | -11.5% |
| Cc1cccc(NC(c2cccc(F)c2)c2ccc3ccc(C)nc3c2O)n1 (stereo not drawn) | 25.1 µM (active) | – |
| CCn1cc(C#N)c(=O)n(Cc2noc(-c3ccc(Cl)cc3)n2)c1=O | – | -30.4% |
| Cc1ccc(-n2ccc(C=O)c2)c(C)c1 | – | 9.12% |
| O=C(COC(=O)CNC(=O)C1CCCCC1)NCc1ccccc1 | – | 0% |
| O=C(CCN1C(=O)c2ccccc2S1(=O)=O)Nc1ccc(S(=O)(=O)N2CCCC2)cc1 | – | -55.7% |
| N#Cc1ccccc1S(=O)(=O)N1CCN(Cc2c(O)ccc3ccccc23)CC1 | 11.2 µM (active) | – |
| CC1=C[C@@H](CN(C)CCc2ccccn2)[C@H](C(C)C)C[C@H]1Cc1nnc(-c2ccccc2F)o1 | – | 41.6% |
| COc1ccc(CC(=O)Nc2ccc(-c3nc4ccccc4s3)c(C)c2)cc1 | – | -8.77% |
| Cc1oc(C)c2c(=O)cc(-c3ccc4c(c3)OCO4)cc(OC(=O)c3ccc(Cl)cc3)c12 | – | 6.01% |
| O=C(c1cccc(Cl)c1)N1CCc2nc(C3CC3)nc(-c3ccc(Cl)cc3)c2C1 | – | -20.8% |
| CC(C)CNC(=S)NNC(=O)c1nn(C)cc1Cl | – | -17.6% |
| CN(Cc1ccccc1)C(=O)C[C@@H]1CCNC[C@@H]1Cc1cc(-c2ccc(C(C)(C)C)cc2)on1 | 25.1 µM (active) | – |

| SMILES | Potency | activity change, negative = inhibition |
| --- | --- | --- |
| CCCN(CC(F)(F)F)C(=O)c1ccc(NC(=O)NC(C)C)cc1 | – | -27.5% |
| O=C(COC(=O)CNC(=O)c1cccc(Cl)c1)Nc1ncc(C(F)(F)F)cc1Cl | – | -24.8% |
| COc1cccc(CN(C(=O)c2oc3cc(Br)ccc3c2C)C2CCS(=O)(=O)C2)c1 (stereo not drawn) | – | -12.2% |
| Cc1ccc(C(=O)N2CCC(c3nn(-c4ccccc4)c(=O)[nH]3)CC2)cc1 | – | 4.19% |
| O=C(c1ccc2c(c1)OCO2)N1CCCN(C(=O)C2CC2)c2ccccc21 | – | 113% |
| NC1=C([N+](=O)[O-])C(c2ccccc2)C2=C(CCCC2=O)O1 (stereo not drawn) | – | 10.4% |
| CCOc1ccc(S(=O)(=O)NCc2ccc3c(c2)OCO3)cc1C | – | 1.24% |
| CC(=O)OCC1(COC(C)=O)COCC(COC(C)=O)(COC(C)=O)C1=O | – | -3.57% |
| CC(=O)NC1(C)CN(Cc2ccc(-c3ccc4c(ccn4C)c3)s2)C1 | – | -9.28% [at 176 µM] |
| O=C(CCN1CCCCC1)Nc1ccc(F)c(F)c1 | – | 4.59% |
| CC(=O)c1c(N2CCN(c3ccc(F)cc3)CC2)nc(=S)n(-c2ccccc2)c1C | 44.7 µM (active) | – |
| O=C(CCNc1c(-c2ccc(F)cc2)nc2cnccn12)Nc1ccc2c(c1)OCO2 | – | -7.67% |
| C[C@]12CCC3=C4CCC(=O)C=C4CC[C@@H]3[C@H]1CC[C@@]2(O)CC#N | 19.3 µM (active) | – |
| CC1(C)NC(=O)N(CCCC(=O)Nc2cccc3cccnc23)C1=O | – | 0.0835% |
| O=C(NC1CC1)c1ccccc1OCC1CCCN(Cc2ccncc2F)C1 (stereo not drawn) | – | 57.2% |
| Cc1scc(-c2ccccc2)[n+]1C | 17.8 µM (active) | – |
| COc1ccc(S(=O)(=O)N[C@@H]2C=C[C@@H](CC(=O)N3CCc4ccccc4C3)O[C@@H]2CO)cc1 | 25.1 µM (active) | – |
| CCOc1cc(C2/C(=C(/O)c3ccc(S(=O)(=O)N4CCCCC4)cc3)C(=O)C(=O)N2CCOC)ccc1O (stereo not drawn) | – | -11.4% |
| Cc1ccc(C(=O)Nc2cc3c(cc2N2CCCC2)n(C)c(=O)c(=O)n3C)cc1 | – | 12.9% |
| COCCCNC(=O)c1ccc(-c2c(C)noc2C)c2ccoc12 | – | 8.36% |
| O=C(CSc1ncccn1)N1CCCC1 | – | 12% |
| Cc1ccc(NC(=O)C2=Cc3sc4c(c3CS2)CCCC4)c(C)c1 | 20 µM (active) | – |
